Source: PubChem BioAssay (National Center for Advancing Translational Sciences (NCATS))
TrxR1 inh: blocks rat thioredoxin reductase 1 | recombinant rTrxR1, NADPH fluorescence consumption, selenite substrate | actives 1% (n = 390,000) | Potency, µM (titrated, usually from 114 µM), most hits filed as inhibitors; further: nearly all actives have a fitted effect of over 65% in size
Target sequence (O89049 whole entry, looked up): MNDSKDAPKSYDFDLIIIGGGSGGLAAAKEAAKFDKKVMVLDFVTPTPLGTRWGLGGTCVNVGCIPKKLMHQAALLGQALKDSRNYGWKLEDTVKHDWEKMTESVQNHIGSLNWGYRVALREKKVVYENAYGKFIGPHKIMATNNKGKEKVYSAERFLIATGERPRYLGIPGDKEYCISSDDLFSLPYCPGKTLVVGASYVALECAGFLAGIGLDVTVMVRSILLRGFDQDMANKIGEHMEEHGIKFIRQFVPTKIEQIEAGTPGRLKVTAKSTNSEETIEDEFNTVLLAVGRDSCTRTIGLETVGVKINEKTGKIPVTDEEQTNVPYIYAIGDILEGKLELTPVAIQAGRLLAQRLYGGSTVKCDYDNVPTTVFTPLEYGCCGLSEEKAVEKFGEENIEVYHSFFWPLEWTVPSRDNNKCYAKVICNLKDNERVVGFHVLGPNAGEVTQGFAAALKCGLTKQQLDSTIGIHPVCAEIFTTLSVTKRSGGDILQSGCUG
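Rat TrxR1 (90 nM in the dispensed reagent) was pre-reduced with 400 uM NADPH for 5 min at room temperature, then incubated with compound for 15 min. After 400 uM selenite was added, NADPH fluorescence (Ex 340/Em 450 nm) was followed for 8 min.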
TrxR1 substrate: substrates of rat thioredoxin reductase 1; actives 0.01% (n = 390,000); purified TrxR1 substrate turnover, NADPH consumption readout; Potency, µM (highest dose often 114 µM); AID 588456; further: nearly all actives have a fitted effect of over 50% in size
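Rat TrxR1, dispensed at 90 nM, was prereduced with 400 uM NADPH (final) for 5 min at ~22 deg C, then incubated with compound 15 min before 400 uM selenite. A first-read NADPH fluorescence drop versus no-compound background flagged substrates.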
VDR inh: blocks the human vitamin D receptor | VDR-SRC2-3 peptide fluorescence polarization, 2 h | Potency, µM, most hits filed as inhibitors | actives 0.93% (n = 400,000)
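Signal is fluorescence polarization, reporting how far test compounds block the interaction of VDR with the SRC2-3 coregulator peptide after a 2 h room-temperature incubation.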
mIDH1 inhibitor: human IDH1 R132H inhibition; O75874; IDH1-R132H enzyme, NADPH consumption, diaphorase/resazurin fluorescence; Potency, µM (series often up to 76.6 µM), most hits filed as inhibitors; actives 0.093% (n = 390,000); AID 602179; further: nearly all actives have a fitted effect of over 65% in size
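IDH1-R132H (0.5 ug/mL) preincubated 30 min with compound, then NADPH (0.016 mM) and alpha-KG (2 mM) added; 80 min at RT, pH 7.5. Remaining NADPH coupled via diaphorase/resazurin to fluorescence (540/590 nm); concentration-response curves normalized to no-enzyme control.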
Sfp inh: Sfp phosphopantetheinyl transferase inhibition; Q9F4F7; Biochemical Sfp PPTase activity, qHTS; Potency, µM, hits mostly inhibitors; actives 3.5% (n = 310,000); AID 1490;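 further: the enzyme is Sfp with the accession as filed and its product quenches rhodamine fluorescence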
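With Hepes-Na pH 7.6 buffer containing 10 mM MgCl2, Sfp (15 nM) modified BHQ-2-YbbR (12.5 uM) using rhodamine-CoA (5 uM). Two reads 30 minutes apart at 525/598 nm yielded each well's rate.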
PLK1 PBD inh: PLK1 (human) polo-box domain binding inhibition | P53350 | Plk1 PBD binding of FITC phosphopeptide, fluorescence polarization | Potency, µM, actives largely listed as inhibitors | actives 2.8% (n = 360,000) | AID 720504; further: series mostly up to about 57 µM; nearly all actives have a fitted effect of over 65% in size
Large screens that a line does not name were inactive. Most compounds without a hit are left out; they make up all but 5.2% or so of the library. The call rests on the fitted dose curve; in most records, active means well fitted curve in the direction sought with a large enough effect; inconclusive means small, poorly fitted or top-dose-only effect, or another doubt; inactive means no such curve, though single readings can be large; an effect the other way counts as inactive or inconclusive.

COC(=O)[C@H]1CC=C[C@H]2CCN(Cc3ccc(Cl)c(Cl)c3)C(=O)[C@@H]12	none (no result: TrxR1 inh, TrxR1 substrate, mIDH1 inhibitor, PLK1 PBD inh)
c1ccc2c(Nc3ccc4c(c3)OCCO4)c3c(nc2c1)CCCC3	Sfp inh 50µM
N#C/C(=C/c1ccc([N+](=O)[O-])cc1)C(N)=O	VDR inh 79µM
Cc1ccccc1S(=O)(=O)NC(=O)C1(C)CCN1C(=O)CCc1ccc(Cl)cc1Cl (stereo not drawn)	none (no result: TrxR1 inh, TrxR1 substrate, VDR inh, mIDH1 inhibitor, Sfp inh)
COc1cc(CNc2ccccc2SC)cc(OC)c1OC	Sfp inh inconclusive
O=S(=O)(O)c1cc(O)c2cc(Nc3ccccc3)ccc2c1	TrxR1 inh inconclusive, VDR inh inconclusive, PLK1 PBD inh 19µM (no result: Sfp inh)
Cc1ccc(N/C=C/C(=O)C(C)(C)C)c(O)c1	Sfp inh 89µM
CC1(C(=O)CSc2n[nH]c(-c3ccccc3Cl)n2)CCC(=O)O1 (stereo not drawn)	Sfp inh 50µM (no result: TrxR1 inh, TrxR1 substrate, VDR inh, mIDH1 inhibitor, PLK1 PBD inh)
CCOc1ccccc1C(c1c(O)nc(SC)[nH]c1=O)c1c(O)nc(SC)[nH]c1=O	TrxR1 inh inconclusive (no result: Sfp inh)
CCN(CC)CCCNC(=O)c1ccc(Cn2c(SCc3ccccc3)nc3cccnc32)cc1	none (no result: Sfp inh, PLK1 PBD inh)
O=C(NC1CCCCCC1)C(=S)NC1CCCCC1	Sfp inh 20µM, PLK1 PBD inh inconclusive
Cn1cc(C(=O)NCCc2ccccc2)c(=O)c2cc(S(=O)(=O)N3CCOCC3)ccc21	VDR inh inconclusive, PLK1 PBD inh 30µM (no result: Sfp inh)
Cc1cc(Nc2cccc(Cl)c2)nc2ccc(NC(=O)COc3ccc(Cl)cc3)cc12	none (no result: Sfp inh, PLK1 PBD inh)
O=C(CSc1nnc(COc2ccccc2)o1)NCCc1ccccc1	VDR inh inconclusive, PLK1 PBD inh 2.7µM
Cc1cc(C)cc(NC(=O)Nc2cccs2)c1	none (no result: mIDH1 inhibitor, Sfp inh, PLK1 PBD inh)
CCc1ccc(/C=C2\SC(=S)N(CCCC(=O)Nc3ccccc3C(=O)O)C2=O)cc1	VDR inh inconclusive, PLK1 PBD inh 21µM
CCOc1ccc(Cl)cc1CNc1nnnn1C	none
Cc1occc(=O)c1OCc1c(F)cccc1Cl	PLK1 PBD inh 21.2µM
CC(NC(=O)c1ccc(S(=O)(=O)C(F)F)cc1)c1ccccc1 (stereo not drawn)	PLK1 PBD inh 24µM
CCc1noc(C)c1C(=O)NNC(=O)c1ccccc1Cl	none (no result: Sfp inh)
COc1ccc(S(=O)(=O)Cc2ccc(C(=O)N3CCOCC3)o2)cc1	TrxR1 inh 35µM
Cc1cc(=O)n2c(C(=O)Nc3ccc(C(=O)OC(C)C)cc3)c(C(=O)Nc3ccccc3)sc2n1	TrxR1 inh 50µM, PLK1 PBD inh inconclusive
C=CCOc1ccc(/C=C/C(=O)N2CCCN(S(=O)(=O)c3c(C)noc3C)CC2)cc1	none (no result: Sfp inh)
CS(=O)(=O)N1CCC[C@@]2(CCN(Cc3nccs3)C2)C1	none (no result: TrxR1 inh, TrxR1 substrate, mIDH1 inhibitor, PLK1 PBD inh)
CCCCN1CC[C@H]2C=CC[C@@H](C(=O)NC3CCCCC3)[C@H]2C1=O	none (no result: VDR inh, mIDH1 inhibitor, Sfp inh, PLK1 PBD inh)
COc1cc(OC)c(C2Nc3cccc4cccc(c34)N2)c(OC)c1	none
Cc1ccc(CN(CC(=O)NC2CCCC2)C(=O)CSc2nnc(COc3ccccc3)o2)cc1	PLK1 PBD inh 30µM
O=C(/C=C/c1ccco1)NC(=S)Nc1ccc(C(=O)O)cc1	TrxR1 inh 39.8µM, Sfp inh 56.2µM, PLK1 PBD inh inconclusive
CC(=O)c1cccc(NC(=O)Nc2cccs2)c1	Sfp inh inconclusive
O=C(C(=O)N1CCN(c2ccccc2F)CC1)c1cn(CC(=O)N2CCOCC2)c2ccccc12	VDR inh inconclusive, PLK1 PBD inh 23.8µM
Cc1ccc(-c2nc(C)c(CCNC(=O)C(=O)Nc3cc(C)ccc3C)s2)cc1	none (no result: Sfp inh, PLK1 PBD inh)
NC(=O)C1CCN(C(=O)CSc2nc3ccccc3s2)CC1	PLK1 PBD inh inconclusive
COCCNC(=O)CCCN1C(=O)CCn2nc(-c3cccn3C)cc21	none (no result: Sfp inh, PLK1 PBD inh)
Cc1ccc(NC(=O)c2ccc(Cn3cc(Cl)cn3)o2)c(C)c1	none (no result: TrxR1 inh, TrxR1 substrate, VDR inh, mIDH1 inhibitor, PLK1 PBD inh)
Cc1sc2nc(CN3CCOCC3)[nH]c(=S)c2c1C	Sfp inh 8.9µM
Nc1nc2cc(S(=O)(=O)N3CCOCC3)ccc2o1	VDR inh 40µM, PLK1 PBD inh 5.3µM (no result: Sfp inh)
OC(CN1CCCCC1)Cn1c2ccc(Cl)cc2c2cc(Cl)ccc21 (stereo not drawn)	Sfp inh 50µM
COc1cc(C2=N/C(=C\c3ccccc3)C(=O)O2)cc(OC)c1OC	VDR inh inconclusive (no result: TrxR1 inh, TrxR1 substrate, mIDH1 inhibitor, PLK1 PBD inh)
Cc1cc(N2C(=O)C(O)=C(C(=O)c3cc4ccccc4o3)C2c2ccc([N+](=O)[O-])cc2)no1 (stereo not drawn)	PLK1 PBD inh 38µM
O=C(NC1CCCC1)C(c1cccnc1)N(C(=O)c1csnn1)C1CCCC1 (stereo not drawn)	none
O=C(OCc1nc2scc(-c3ccccc3)c2c(=O)[nH]1)c1cccc([N+](=O)[O-])c1	Sfp inh inconclusive, PLK1 PBD inh 30µM
Cc1ccc(S(=O)(=O)/N=C2/NC(=O)/C(=C/c3ccc(Br)o3)S2)cc1	TrxR1 inh 28.2µM, VDR inh inconclusive, PLK1 PBD inh inconclusive
Cn1c(=O)c2c(ncn2CC(=O)N/N=C/C=C/c2ccco2)n(C)c1=O	TrxR1 inh inconclusive, Sfp inh 14µM
O=C(NC1CCCC1)C(c1ccccn1)N(C(=O)c1csnn1)C1CCCCC1 (stereo not drawn)	VDR inh inconclusive, PLK1 PBD inh 27µM
O=C(CSc1n[nH]c(=O)[nH]c1=O)N/N=C/C=C\c1ccccc1	PLK1 PBD inh 23.8µM
CC(=O)Nc1ccc(-c2csc(NNC(=O)c3ccc(C)cc3)n2)cc1	TrxR1 inh inconclusive, Sfp inh 7.9µM
CC(=O)N1c2ccccc2S(=O)(=O)c2c1ccc1ccccc21	none (no result: Sfp inh)
O=C(Nc1ccnc(=O)[nH]1)c1sc2ccccc2c1Cl	PLK1 PBD inh 27µM
